# This is a sample that favours compounds with a hit; in the whole collection about 3.4% have one here.
# ADAM10 inh – human ADAM10 inhibitors, primary screen, biochemical, QFRET, HTS; Disintegrin and metalloproteinase domain-containing protein 10 (Homo sapiens), O14672; recombinant ADAM10, EDANS/DABCYL FRET peptide cleavage, 3 h; inhibition, % at 7 µM; actives 0.62% (n = 370,000); AID 720582, 2013;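 active means inhibition above a per-campaign cutoff equal to the mean of compounds falling between control-based bounds plus 3 SD, cut at about 20% in these data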
# Target sequence (O14672 214-748 limits assumed): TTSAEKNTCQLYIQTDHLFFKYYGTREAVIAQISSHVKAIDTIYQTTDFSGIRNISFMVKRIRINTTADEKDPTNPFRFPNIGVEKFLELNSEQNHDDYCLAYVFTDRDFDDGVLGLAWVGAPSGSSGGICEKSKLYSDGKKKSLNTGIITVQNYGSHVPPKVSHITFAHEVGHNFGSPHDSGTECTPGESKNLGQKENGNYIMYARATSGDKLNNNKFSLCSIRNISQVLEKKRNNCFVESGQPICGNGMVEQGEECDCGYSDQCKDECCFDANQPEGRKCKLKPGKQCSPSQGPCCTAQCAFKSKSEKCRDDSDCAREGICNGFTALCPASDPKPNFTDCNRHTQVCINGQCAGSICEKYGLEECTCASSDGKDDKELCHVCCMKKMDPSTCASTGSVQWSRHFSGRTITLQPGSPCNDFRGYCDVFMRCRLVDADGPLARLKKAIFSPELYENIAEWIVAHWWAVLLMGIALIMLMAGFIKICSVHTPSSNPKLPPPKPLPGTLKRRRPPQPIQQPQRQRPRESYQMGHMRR
# KLK7 zymogen act – proKLK7 zymogen activators, primary screen, biochemical, fluorescence intensity. Kallikrein-7 (Homo sapiens), P49862. purified proKLK7, EDANS-DABCYL substrate fluorescence; 100% is mature enzyme control, 0% vehicle. activation, % at 7 µM. actives 0.9% (n = 370,000). AID 652039, 2013;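 active means activation above the mean of all tested compounds plus 3 SD, computed per campaign excluding outliers beyond control limits, cut at about 13% in these data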
# sPLA2-III inh – human group III sPLA2 inhibitors, primary screen, biochemical, QFRET, BODIPY PC-A2 liposome substrate. actives 0.56% (n = 370,000). inhibition, % at 12.2 µM. AID 743126, 2013. Group 3 secretory phospholipase A2 (Homo sapiens), Q9NZ20. QFRET BODIPY PC-A2 liposome hydrolysis, fluorescence;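 active means inhibition above mean plus 3 SD of compounds lying within the high and low control bounds, cut at about 19% in these data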
# ADAM17 inh – ADAM17 inhibitors, primary screen, biochemical, QFRET. AID 720648, 2013. actives 0.83% (n = 370,000). inhibition, % at 6.95 µM. recombinant ADAM17, EDANS/DABCYL FRET peptide cleavage. Disintegrin and metalloproteinase domain-containing protein 17 (Homo sapiens), P78536;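 active means inhibition above the mean of compounds lying between control limits plus 3 SD, set per campaign, cut at about 8.5% in these data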
# CendR NRP1 mod – modulators of CendR peptide binding to NRP-1, primary screen, biochemical, fluorescence polarization, uHTS; inhibition, % at 25 µM; actives 0.85% (n = 360,000); Neuropilin-1 (Homo sapiens), O14786; FAM-RPARPAR peptide binding to NRP-1; AID 602438, 2012;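 active means inhibition or corrected inhibition above about 18%, plus a signal ratio from 0.5 to 1.5, limit read from the data, passing the limit was not always enough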
# Hits are given with their value; . = inactive; / = no result given; ! = not confirmed by another sample.
SMILES,ADAM10 inh,KLK7 zymogen act,sPLA2-III inh,ADAM17 inh,CendR NRP1 mod
C#CCN(Cc1ccco1)C(=O)c1nnc2c3ccccc3n(S(=O)(=O)c3ccccc3)c2n1,.,.,.,.,/
CC(C)C(=O)Nc1cccc(-c2nc3ncccc3o2)c1,.,.,.,.,.
Cc1c(C)c2c(OCC(=O)N3CCC(C(N)=O)CC3)cc3c(c2oc1=O)CCC(C)(C)O3,.,32,.,.,.
CCCCNC(=O)C[C@H]1C[C@@]2(C(=O)OC)C(=C[C@H](C3CCCC3)O[C@@H]2C)N(CCC2=CCCCC2)C1=O,.,.,.,.,/
CC1C(=O)N(Cc2cn(CCC3OCCO3)nn2)CCS(=O)(=O)N1Cc1ccc(-c2ccncc2)cc1 (stereo unspecified),.,.,.,.,.
Nc1c(Cl)cc(-c2csc(N3CCCC3c3nc4cc(Cl)c(N5CCCCC5)cc4n3CCCO)n2)cc1Cl (stereo unspecified),.,.,.,.,.
Cc1cc(NC2=CC(=O)C(=O)c3ccccc32)no1,.,.,.,.,28
COC(=O)[C@]12C[C@H](CC(=O)N3CCN(C(=O)C4CC4)CC3)C(=O)N(Cc3ccc(Cl)cc3Cl)C1=C[C@H](COCc1ccccc1)O[C@@H]2C,.,.,.,.,/
O=C(CCc1ccccc1)N[C@H]1[C@@H](O)CCC[C@]12C(=O)N(Cc1ccccc1)c1ccccc12,.,.,.,.,/
Cc1cc(C(=O)CSc2nc(N)cc(=O)[nH]2)c(C)n1CC1CCCO1 (stereo unspecified),.,.,.,.,21.4
COc1cccc([C@@H]2NC(=O)C/C=C/[C@H](C)[C@H](c3cccc(OC)c3)NC(=O)C/C=C/[C@@H]2C)c1,.,.,.,.,/
O=C(c1ccco1)N1CCN(C(=O)c2ccccc2OC(=O)C23CC4CC(CC(C4)C2)C3)CC1,.,.,.,.,20
O=C(CSc1nnc(-c2ccncc2)n1-c1ccc(Cl)cc1)c1ccc(Cl)c(Cl)c1,.,.,.,.,/
Cc1cc(C)c2nc(N3C(=O)C(O)=C(C(=O)c4ccco4)C3c3ccc(O)cc3)sc2c1 (stereo unspecified),.,.,.,.,.
C[C@@H]1ON(C)[C@H]2C[C@H]3c4cc(-c5cccc(Cl)c5)ccc4CCN3C[C@@H]12,.,.,.,.,/
CN(C)CCOC(=O)C1(c2ccccc2)CCOCC1,.,.,.,.,24!
O=C(CSc1nnc(CNC(=O)C23CC4CC(CC(C4)C2)C3)n1-c1ccccc1)Nc1ccc(F)cc1,.,.,.,.,27.3
C[C@H](NC(=O)c1nc[nH]c1C(=O)NCc1ccccc1)C(=O)OCc1ccccc1,.,.,.,.,.
CCOC(=O)[C@H]1[C@H]2COc3ccccc3[C@@H]2N2C(=O)[C@@H](C)NC(=O)[C@@]12C,.,.,.,.,28
Nc1ccn(CC(=O)NCc2ccc3[nH]ccc3c2)c(=O)n1,.,.,.,.,32
Cn1c(=O)oc2cc(S(=O)(=O)Nc3ccccc3O)ccc21,.,.,.,.,34.9
O=c1c(-c2ccccc2)c(O)nc2ccccn12,.,.,.,.,.
CCCn1ncc(OC)c(Cl)c1=O,.,.,.,.,22
COc1ccc(CNC(=O)[C@@H]2CC=C[C@@H]3CCN(Cc4ccc(Cl)c(Cl)c4)C(=O)[C@@H]32)cc1,.,.,.,.,30
CC(C)N(CCCNC(=O)Cn1ncc2c([nH]c3ccccc32)c1=O)Cc1ccccc1,.,.,.,.,26
COc1ccc2ccccc2c1/C=N/NC(=O)c1nnn(-c2nonc2N)c1CN(C)C,.,.,.,.,.
CC1CN(C(=O)c2ccccc2NS(=O)(=O)c2ccc(Cl)cc2)CC(C)O1 (stereo unspecified),.,.,.,.,19
CCC(CC)c1nnc(NC(=O)c2cccc(S(=O)(=O)N3CCOCC3)c2)s1,.,.,.,.,26
O=C(C(=O)N1CCC(CNS(=O)(=O)Cc2ccccc2)CC1)c1cccs1,.,.,.,.,/
